# According to PubChem BioAssay (Tox21):
# “And” between values parts separate entries of the source, which are not always exact repeats. Equal entries are not always repeated. Results filed as inconclusive are left out. Entries that show only a call come without a potency. The source made the active and inactive calls. Unless noted, the call rests on the fitted dose curve.
# Key:
# [1] = Nuclear factor erythroid 2-related factor 2/antioxidant responsive element (Nrf2/ARE) small molecule agonists: qHTS cell viability counter screen in human keratinocytes (AID 1919968; active means well fitted curve in the direction sought with a large enough effect in the repeat runs; an effect the other way counts as inactive or inconclusive; further: nearly all actives have a fitted effect of over 55% in size)
# Summary of the method: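 KeratinoSens HaCaT cells, 1,500/well, preincubated 5 h, then exposed to compounds in DMSO for 23 h at 37 C/5% CO2. Viability read as CellTiter-Fluor fluorescence after 1 h, in the same wells as the ARE-luciferase read.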
# [2] = Nuclear factor erythroid 2-related factor 2/antioxidant responsive element (Nrf2/ARE) small molecule agonists: luciferase reporter gene qHTS assay in human keratinocytes (AID 1919969); further: nearly all actives have a fitted effect of over 35% in size; further: potency means the concentration at half of the fitted maximal effect
# [3] = biological target: Gonadotropin-releasing hormone receptor (Homo sapiens) (UniProt P30968); assay: Human gonadotropin-releasing hormone receptor (GnRHR) small molecule agonists, calcium flux assay in GnRHR-HEK293 cells (AID 1920063); further: nearly all actives have a fitted effect of over 35% in size
# Sequence of Gonadotropin-releasing hormone receptor (Homo sapiens) (P30968 whole entry, looked up): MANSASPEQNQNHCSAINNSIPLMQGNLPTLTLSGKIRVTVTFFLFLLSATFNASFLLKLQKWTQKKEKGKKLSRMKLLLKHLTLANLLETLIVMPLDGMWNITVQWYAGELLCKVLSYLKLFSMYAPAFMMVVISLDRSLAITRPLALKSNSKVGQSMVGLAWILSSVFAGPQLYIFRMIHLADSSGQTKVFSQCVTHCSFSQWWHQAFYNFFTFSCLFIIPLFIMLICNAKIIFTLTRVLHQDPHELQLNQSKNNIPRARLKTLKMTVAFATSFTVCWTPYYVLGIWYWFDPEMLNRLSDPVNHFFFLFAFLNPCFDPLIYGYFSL
# Summary of the method: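 HEK293 cells stably expressing human GnRHR were dye-loaded for 1 h at 37 C. Compound was added in agonist mode and fluorescence (Ex/Em 480/540) recorded kinetically for 3 min. Fifteen concentrations, triplicates.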
# [4] = biological target: KiSS-1 receptor (Homo sapiens) (UniProt Q969F8); assay: Human kisspeptin (KISS1R) small molecule agonists, calcium flux assay in KISS1R-HEK293 cells (AID 1920064; active means well fitted curve in the direction sought with a large enough effect in the repeat runs; an effect the other way counts as inactive or inconclusive)
# Sequence of KiSS-1 receptor (Homo sapiens) (Q969F8 whole entry, looked up): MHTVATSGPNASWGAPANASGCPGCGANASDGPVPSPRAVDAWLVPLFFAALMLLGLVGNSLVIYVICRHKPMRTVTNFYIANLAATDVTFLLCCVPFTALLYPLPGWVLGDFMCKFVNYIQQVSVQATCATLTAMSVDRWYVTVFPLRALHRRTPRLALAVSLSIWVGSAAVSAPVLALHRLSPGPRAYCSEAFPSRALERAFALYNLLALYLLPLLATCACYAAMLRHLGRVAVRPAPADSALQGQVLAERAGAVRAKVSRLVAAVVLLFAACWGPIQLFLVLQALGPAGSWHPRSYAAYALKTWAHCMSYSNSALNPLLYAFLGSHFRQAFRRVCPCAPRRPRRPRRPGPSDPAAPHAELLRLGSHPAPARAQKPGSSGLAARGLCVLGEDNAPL
# Summary of the method: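 HEK293 cells stably expressing human KISS1R were loaded with calcium dye for 1 h at 37 C, then given compound; fluorescence (Ex/Em 480/540) was read kinetically for 3 min. Fifteen concentrations, triplicate.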
# [5] = G protein-coupled receptor (GPCR) small molecule agonists, calcium flux assay: HEK293 wild type cell line counter screen (AID 1920065)
# Summary of the method: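 Wild-type HEK293 cells plated 18 h, loaded with calcium dye 1 h at 37 C, then compounds added in agonist mode (ATP as positive control). Kinetic fluorescence Ex/Em 480/540 recorded 3 min at 1 sec intervals; 15 concentrations, triplicate.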
# [6] = p53 small molecule agonists, cell-based qHTS assay with human liver microsomes (AID 1963577)
# Summary of the method: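 Fluorescence of the beta-lactamase reporter in p53RE-bla cells, detected with LiveBLAzer substrate (2 h, room temperature, dark), served as the read-out after 16 h compound exposure at 37 C with human liver microsomes and NADPH, each 0.5 mg/mL final.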
# [7] = p53 small molecule agonists, cell-based qHTS assay with rat liver microsomes (AID 1963578)
# Summary of the method: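 Cells carrying a p53 response element–beta-lactamase reporter were plated and rested 5 h, then dosed with compound in DMSO plus rat liver microsomes and NADPH, each at 0.5 mg/mL final. After 16 h at 37 C, LiveBLAzer substrate was added for 2 h.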
# [8] = p53 small molecule agonists, cell-based qHTS assay with human liver microsomes: qHTS cell viability counter screen (AID 1963579); further: nearly all actives have a fitted effect of over 45% in size
# Summary of the method: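 Cytotoxicity counter screen: p53RE-bla, 4,000 cells/well; 5 h settle, 37 C/5% CO2; cpd + HLM 0.5 mg/mL + NADPH 0.5 mg/mL (final); 16 h, 37 C; CellTiter-Glo, 30 min RT, luminescence.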
# [9] = p53 small molecule agonists, cell-based qHTS assay with rat liver microsomes: qHTS cell viability counter screen (AID 1963580); further: nearly all actives have a fitted effect of over 45% in size
# Summary of the method: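 p53RE-bla HCT-116 cells (4,000/well) rested 5 h at 37 C, then given Tox21 compounds in DMSO with rat liver microsomes (0.5 mg/mL final) plus NADPH (0.5 mg/mL final) for 16 h at 37 C. Viability read by CellTiter-Glo luminescence after 30 min at room temperature.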
# [10] = p53 small molecule agonists, cell-based qHTS assay: qHTS cell viability counter screen (AID 1963581); further: nearly all actives have a fitted effect of over 45% in size
# Summary of the method: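 p53RE-bla HCT-116 cells, compounds added 5 h after plating and incubated 16 h at 37 C. Cytotoxicity measured in the same wells as intracellular ATP by CellTiter-Glo luminescence after 30 min at room temperature.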
# [11] = p53 small molecule agonists, cell-based qHTS assay (AID 1963582; active means well fitted activation curve with a large enough effect in the signal ratio in the repeat runs, not every such curve was filed as active; the % refers to the signal ratio)
# Summary of the method: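 p53RE-bla reporter cells, compounds added in DMSO after 5 h plating, incubated 16 h at 37 C. Beta-lactamase read via 2 h room-temperature LiveBLAzer B/G FRET substrate, fluorescence intensity.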
# [12] = biological target: 5-hydroxytryptamine receptor 2A (Homo sapiens) (UniProt P28223); assay: 5-hydroxytryptamine receptor 2A (HTR2A) small molecule agonists, cell-based qHTS assay (AID 1963587); further: nearly all actives have a fitted effect of over 30% in size
# Sequence of 5-hydroxytryptamine receptor 2A (Homo sapiens) (P28223 whole entry, looked up): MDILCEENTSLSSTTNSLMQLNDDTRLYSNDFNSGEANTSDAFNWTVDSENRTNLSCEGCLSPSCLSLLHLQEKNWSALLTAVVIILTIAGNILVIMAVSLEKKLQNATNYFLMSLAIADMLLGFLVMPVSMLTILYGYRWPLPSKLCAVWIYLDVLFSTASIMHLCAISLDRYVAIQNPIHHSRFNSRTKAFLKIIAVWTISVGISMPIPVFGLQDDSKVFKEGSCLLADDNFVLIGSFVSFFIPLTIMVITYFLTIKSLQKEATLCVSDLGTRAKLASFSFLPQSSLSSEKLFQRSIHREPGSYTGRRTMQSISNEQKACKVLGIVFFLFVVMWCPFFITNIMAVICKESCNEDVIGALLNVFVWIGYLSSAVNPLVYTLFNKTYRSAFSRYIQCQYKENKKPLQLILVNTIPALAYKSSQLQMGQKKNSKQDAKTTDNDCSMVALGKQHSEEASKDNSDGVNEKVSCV
# Summary of the method: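 HTR2A-CHO cells, plated 18 h at 37 C/5% CO2, dye-loaded 1 h at 37 C; compounds in DMSO added by pin tool (agonist mode). Intracellular calcium flux read as kinetic fluorescence on FDSS over 2 min at 1 s intervals.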
# [13] = biological target: Muscarinic acetylcholine receptor M1 (Homo sapiens) (UniProt P11229); assay: Cholinergic receptor muscarinic 1 (CHRM1) small molecule antagonists, cell-based qHTS assay (AID 1963588); further: nearly all actives have a fitted effect of over 40% in size
# Sequence of Muscarinic acetylcholine receptor M1 (Homo sapiens) (P11229 whole entry, looked up): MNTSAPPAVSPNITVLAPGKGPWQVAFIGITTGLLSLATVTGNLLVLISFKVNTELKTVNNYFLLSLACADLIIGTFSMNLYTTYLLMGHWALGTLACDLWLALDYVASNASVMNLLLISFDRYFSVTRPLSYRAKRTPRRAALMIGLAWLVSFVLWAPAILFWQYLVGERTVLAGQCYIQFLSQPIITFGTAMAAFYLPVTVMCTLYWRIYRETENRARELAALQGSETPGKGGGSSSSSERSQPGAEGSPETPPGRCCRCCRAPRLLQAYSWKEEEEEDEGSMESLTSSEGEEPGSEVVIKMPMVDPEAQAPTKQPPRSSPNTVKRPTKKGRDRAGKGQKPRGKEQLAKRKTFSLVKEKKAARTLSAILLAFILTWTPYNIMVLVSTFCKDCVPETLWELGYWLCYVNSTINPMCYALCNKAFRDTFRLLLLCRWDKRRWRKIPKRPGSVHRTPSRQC
# Summary of the method: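 CHRM1-CHO calcium-flux assay, antagonist mode. Cells were seeded 18 h, dye-loaded 1 h at 37 C and given compound for 5 min at RT, then acetylcholine was added at 50nM. FDSS fluorescence was read 3 min; 15 concentrations, three runs.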
# [14] = biological target: Muscarinic acetylcholine receptor M1 (Homo sapiens) (UniProt P11229); assay: Cholinergic receptor muscarinic 1 (CHRM1) small molecule agonists, cell-based qHTS assay (AID 1963589); further: nearly all actives have a fitted effect of over 35% in size
# Summary of the method: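 CHO cells stably expressing human CHRM1 were loaded with calcium dye for 1 h at 37 C, then compound was added in agonist mode. Intracellular calcium fluorescence was followed kinetically at 1 s intervals. Fifteen concentrations were tested in three independent runs.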
# [15] = cAMP Responsive Elements (CRE) small molecule agonists, cell-based qHTS assay (AID 1963590)
# Summary of the method: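 CRE-bla HEK 293T cells, 2,000/well in DMEM with 10% dialyzed FBS and 25 mM HEPES, pre-incubated 18 h at 37 C, then exposed to compound 3 h at 37 C. Beta-lactamase reporter read with LiveBLAzer B/G FRET substrate after 2 h at room temperature.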
# [16] = cAMP Responsive Elements (CRE) small molecule antagonists, cell-based qHTS assay (AID 1963591; active means well fitted inhibition curve with a large enough effect in the signal ratio in the repeat runs, not every such curve was filed as active; the % refers to the signal ratio)
# Summary of the method: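 CRE-bla HEK293T cells plated 18 h, then given compound plus NKH477 at 0.25 uM final for 3 h at 37C. Beta-lactamase reporter read with LiveBLAzer B/G FRET substrate after 2 h at room temperature.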
# [17] = biological target: Beta-2 adrenergic receptor (Homo sapiens) (UniProt P07550); assay: Adrenergic beta2 receptor (ADRB2) small molecule antagonists, cell-based qHTS assay (AID 1963592); further: series mostly up to about 92 µM; nearly all actives have a fitted effect of over 50% in size
# Sequence of Beta-2 adrenergic receptor (Homo sapiens) (P07550 whole entry, looked up): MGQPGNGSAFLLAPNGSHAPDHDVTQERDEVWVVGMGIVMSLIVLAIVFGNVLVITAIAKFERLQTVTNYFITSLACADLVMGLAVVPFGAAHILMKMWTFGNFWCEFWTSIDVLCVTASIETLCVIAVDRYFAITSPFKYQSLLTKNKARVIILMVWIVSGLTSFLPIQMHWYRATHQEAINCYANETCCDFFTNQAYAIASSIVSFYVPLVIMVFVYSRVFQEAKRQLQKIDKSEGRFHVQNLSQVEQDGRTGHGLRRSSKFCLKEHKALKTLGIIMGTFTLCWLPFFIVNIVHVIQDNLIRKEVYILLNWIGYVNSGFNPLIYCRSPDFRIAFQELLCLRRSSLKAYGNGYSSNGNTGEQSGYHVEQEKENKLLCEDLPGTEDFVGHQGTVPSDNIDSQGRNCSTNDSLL
# Summary of the method: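 Cells (CHO, stable ADRB2 overexpression) incubated 18-20hr at 37C; compounds added from DMSO; agonist mix (1nM isoproterenol, 100uM IBMX, 25uM Ro-20-1724) added; 0.5hr RT; d2-cAMP and anti-cAMP-cryptate added; 1hr RT; 665/615 nm read.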
# [18] = biological target: D(2) dopamine receptor (Homo sapiens) (UniProt P14416); assay: Dopamine D2 receptor (DRD2) small molecule agonists, cell-based qHTS assay (AID 1963594); further: nearly all actives have a fitted effect of over 35% in size
# Sequence of D(2) dopamine receptor (Homo sapiens) (P14416 whole entry, looked up): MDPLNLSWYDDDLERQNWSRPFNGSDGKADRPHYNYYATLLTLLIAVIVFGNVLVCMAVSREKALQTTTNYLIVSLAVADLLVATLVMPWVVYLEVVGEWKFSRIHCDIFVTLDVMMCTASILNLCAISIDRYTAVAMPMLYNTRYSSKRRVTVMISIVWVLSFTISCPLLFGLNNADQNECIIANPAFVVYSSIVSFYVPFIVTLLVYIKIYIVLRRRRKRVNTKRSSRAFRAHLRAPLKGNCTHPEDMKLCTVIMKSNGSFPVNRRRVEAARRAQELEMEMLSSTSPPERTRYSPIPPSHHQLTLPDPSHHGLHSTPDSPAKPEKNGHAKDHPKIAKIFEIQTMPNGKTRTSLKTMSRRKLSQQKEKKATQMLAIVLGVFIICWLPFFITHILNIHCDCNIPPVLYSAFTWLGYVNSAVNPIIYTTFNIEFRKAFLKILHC
# Summary of the method: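 HEK293 cells stably expressing DRD2 were cultured 24 h at 37 C, then given Ro20-1724 (0.1 mM final) and compounds for 10 min at room temperature. NKH477 (200nM) was then added for 30 min. cAMP was read by HTRF.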
# [19] = biological target: D(2) dopamine receptor (Homo sapiens) (UniProt P14416); assay: Dopamine D2 receptor (DRD2) small molecule antagonists, cell-based qHTS assay (AID 1963595; active means well fitted inhibition curve with a large enough effect in the signal ratio in the repeat runs, with a control signal flat; the % refers to the signal ratio)
# Summary of the method: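 Antagonist mode in DRD2-HEK293 cells: after compound addition with 0.1 mM Ro20-1724, cells received quinpirole (12 nM) and NKH477 (200 nM) for 30 min at room temperature; HTRF cAMP read after 1 h detection.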
# [20] = biological target: 5-hydroxytryptamine receptor 2A (Homo sapiens) (UniProt P28223); assay: 5-hydroxytryptamine receptor 2A (HTR2A) small molecule antagonists, cell-based qHTS assay (AID 1963586); further: nearly all actives have a fitted effect of over 45% in size
# Summary of the method: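 Antagonist-mode intracellular calcium assay: DOI (4 nM) added after 5 min compound pre-incubation at room temperature to dye-loaded HTR2A-CHO cells. Fluorescence followed for 3 min, sampled every second.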
SMILES,Potency [1],Potency [2],Potency [3],Potency [4],Potency [5],Potency [6],Potency [7],Potency [8],Potency [9],Potency [10],Potency [11],Potency [12],Potency [13],Potency [14],Potency [15],Potency [16],Potency [17],Potency [18],Potency [19],Potency [20]
O=C(O)CC[N+](=O)[O-],inactive,inactive,inactive,inactive,inactive,inactive,inactive,inactive,inactive,inactive,inactive,inactive,inactive,inactive,inactive,inactive,inactive,inactive,inactive,
CN(CCCC(=O)c1cccnc1)N=O,inactive,inactive,inactive,inactive,inactive,inactive,inactive,inactive,inactive,inactive,inactive,inactive,,inactive,inactive,inactive,inactive,inactive,inactive,inactive
CCCCCCCCCl,inactive,inactive,inactive,inactive,inactive,inactive,inactive,inactive,inactive,inactive,inactive,inactive,inactive,inactive,inactive,inactive,inactive,inactive,inactive,
CN(C)C(=O)Nc1cccc(C(F)(F)F)c1,inactive,inactive,inactive,inactive,inactive,inactive,inactive,inactive,inactive,inactive,inactive,inactive,inactive,inactive,inactive,inactive,inactive,inactive,inactive,
COc1cc(-c2ccc(N)c(OC)c2)ccc1N,inactive,inactive,inactive,inactive,inactive,inactive,inactive,inactive,inactive,inactive,inactive,inactive,,inactive,inactive,inactive,,inactive,inactive,inactive
CC(C)(N)Cc1ccccc1Cl,inactive,inactive,inactive,inactive,inactive,inactive,inactive,inactive,inactive,inactive,inactive,inactive,,inactive,inactive,inactive,inactive,inactive,inactive,inactive
NC(=O)OCCCc1ccccc1,inactive,inactive,inactive,inactive,inactive,inactive,inactive,inactive,inactive,inactive,inactive,,inactive,inactive,inactive,inactive,inactive,,inactive,inactive
Cc1cccc(N=Nc2ccc(N(C)C)cc2)c1,inactive,247 nM (active) and 1.72 µM (active),inactive,inactive,inactive,inactive,inactive,inactive,inactive,inactive,inactive,inactive,inactive,inactive,inactive,inactive,inactive,inactive,inactive,
